# Assay results reported in PubChem BioAssay (Tox21).
# Unmarked numbers belong to inactive results. Inconclusive results are not listed. Entries that show only a call come without a potency. Activity calls are given as the source filed them. Unless noted, the call rests on the fitted dose curve.
# Columns and labels:
# [1] = Nuclear factor erythroid 2-related factor 2/antioxidant responsive element (Nrf2/ARE) small molecule agonists: qHTS cell viability counter screen in human keratinocytes (AID 1919968; active means well fitted curve in the direction sought with a large enough effect in the repeat runs; an effect the other way counts as inactive or inconclusive; further: nearly all actives have a fitted effect of over 55% in size; further: potency means the concentration at half of the fitted maximal effect)
# Procedure, shortened: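 Viability counter-screen: KeratinoSens reporter cells, DMSO-delivered compounds, 23 h at 37 C, CellTiter-Fluor fluorescence.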
# [2] = Nuclear factor erythroid 2-related factor 2/antioxidant responsive element (Nrf2/ARE) small molecule agonists: luciferase reporter gene qHTS assay in human keratinocytes (AID 1919969); further: nearly all actives have a fitted effect of over 35% in size; further: potency means the concentration at half of the fitted maximal effect
# [3] = target: Gonadotropin-releasing hormone receptor (Homo sapiens) (UniProt P30968); assay: Human gonadotropin-releasing hormone receptor (GnRHR) small molecule agonists, calcium flux assay in GnRHR-HEK293 cells (AID 1920063); further: nearly all actives have a fitted effect of over 35% in size
# Gonadotropin-releasing hormone receptor (Homo sapiens), sequence (P30968 whole entry, looked up): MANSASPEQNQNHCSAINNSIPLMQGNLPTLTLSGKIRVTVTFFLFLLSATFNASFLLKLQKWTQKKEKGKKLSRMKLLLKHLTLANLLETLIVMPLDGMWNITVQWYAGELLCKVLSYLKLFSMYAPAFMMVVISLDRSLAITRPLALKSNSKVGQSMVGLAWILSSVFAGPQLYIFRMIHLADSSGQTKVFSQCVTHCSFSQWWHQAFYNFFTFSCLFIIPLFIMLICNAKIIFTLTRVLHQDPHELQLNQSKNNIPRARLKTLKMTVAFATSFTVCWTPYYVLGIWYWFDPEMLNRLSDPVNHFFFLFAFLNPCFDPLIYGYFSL
# Procedure, shortened: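 Tox21-format agonist screen using human GnRHR-expressing HEK293 cells and a fluorescent calcium dye; kinetic 3-min fluorescence reading after compound addition, 15-point concentration series run in triplicate.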
# [4] = target: KiSS-1 receptor (Homo sapiens) (UniProt Q969F8); assay: Human kisspeptin (KISS1R) small molecule agonists, calcium flux assay in KISS1R-HEK293 cells (AID 1920064; active means well fitted curve in the direction sought with a large enough effect in the repeat runs; an effect the other way counts as inactive or inconclusive)
# KiSS-1 receptor (Homo sapiens), sequence (Q969F8 whole entry, looked up): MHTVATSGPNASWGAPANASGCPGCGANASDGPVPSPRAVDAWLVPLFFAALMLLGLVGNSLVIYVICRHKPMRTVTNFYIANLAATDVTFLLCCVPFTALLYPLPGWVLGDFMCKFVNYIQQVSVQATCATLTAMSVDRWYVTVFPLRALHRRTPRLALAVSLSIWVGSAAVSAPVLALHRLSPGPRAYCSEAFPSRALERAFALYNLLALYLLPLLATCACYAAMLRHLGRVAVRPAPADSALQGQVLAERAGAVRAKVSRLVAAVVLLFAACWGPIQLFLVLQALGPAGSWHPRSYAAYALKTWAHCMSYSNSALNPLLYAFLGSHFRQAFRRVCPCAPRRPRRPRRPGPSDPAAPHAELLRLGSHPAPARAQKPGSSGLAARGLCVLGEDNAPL
# Procedure, shortened: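 Intracellular calcium mobilization in KISS1R-HEK293 cells was recorded by fluorescence (Ex/Em 480/540) for 3 min following compound addition to cells pre-loaded 1 h with calcium dye.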
# [5] = G protein-coupled receptor (GPCR) small molecule agonists, calcium flux assay: HEK293 wild type cell line counter screen (AID 1920065)
# Procedure, shortened: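 In this agonist-mode screen, ATP is the positive control and DMSO the vehicle. Cells grow 18 h before a 1 h dye incubation at 37 C; signal is taken at Ex/Em 480/540 over 3 min.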
# [6] = p53 small molecule agonists, cell-based qHTS assay with rat liver microsomes: qHTS cell viability counter screen (AID 1963580); further: nearly all actives have a fitted effect of over 45% in size
# Procedure, shortened: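 HCT-116 p53RE-bla, 4,000 cells/well, 5 h pre-incubation; cpd + rat liver microsomes 0.5 mg/mL + NADPH 0.5 mg/mL (final); 16 h, 37 C; CellTiter-Glo, 30 min RT; luminescence.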
# [7] = target: 5-hydroxytryptamine receptor 2A (Homo sapiens) (UniProt P28223); assay: 5-hydroxytryptamine receptor 2A (HTR2A) small molecule antagonists, cell-based qHTS assay (AID 1963586); further: nearly all actives have a fitted effect of over 45% in size; further: potency means the concentration at half of the fitted maximal effect
# 5-hydroxytryptamine receptor 2A (Homo sapiens), sequence (P28223 whole entry, looked up): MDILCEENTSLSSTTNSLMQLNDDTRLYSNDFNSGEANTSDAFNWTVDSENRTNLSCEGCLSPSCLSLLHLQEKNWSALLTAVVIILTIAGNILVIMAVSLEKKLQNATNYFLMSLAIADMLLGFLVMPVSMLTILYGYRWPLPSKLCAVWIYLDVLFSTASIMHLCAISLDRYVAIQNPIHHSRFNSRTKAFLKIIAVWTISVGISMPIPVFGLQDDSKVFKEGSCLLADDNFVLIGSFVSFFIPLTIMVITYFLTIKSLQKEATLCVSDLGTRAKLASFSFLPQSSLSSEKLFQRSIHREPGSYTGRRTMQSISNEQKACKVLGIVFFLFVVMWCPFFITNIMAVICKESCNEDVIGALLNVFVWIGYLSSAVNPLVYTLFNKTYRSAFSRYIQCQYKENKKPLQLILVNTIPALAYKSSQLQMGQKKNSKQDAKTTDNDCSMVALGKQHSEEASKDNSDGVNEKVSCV
# Procedure, shortened: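 Antagonist-mode intracellular calcium assay: DOI (4 nM) added after 5 min compound pre-incubation at room temperature to dye-loaded HTR2A-CHO cells. Fluorescence followed for 3 min, sampled every second.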
# [8] = target: 5-hydroxytryptamine receptor 2A (Homo sapiens) (UniProt P28223); assay: 5-hydroxytryptamine receptor 2A (HTR2A) small molecule agonists, cell-based qHTS assay (AID 1963587); further: nearly all actives have a fitted effect of over 30% in size
# Procedure, shortened: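 Kinetic calcium-flux fluorescence (2 min, 1 sec intervals) after compound addition in agonist mode. HTR2A-CHO cells were cultured 18 h, then dye-loaded 1 h at 37 C.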
# [9] = cAMP Responsive Elements (CRE) small molecule agonists, cell-based qHTS assay (AID 1963590)
# Procedure, shortened: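 FRET-based beta-lactamase readout (LiveBLAzer B/G, 2 h RT) quantified CRE activation in HEK 293T CRE-bla cells after 3 h treatment with DMSO-dissolved compounds.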
# [10] = target: D(2) dopamine receptor (Homo sapiens) (UniProt P14416); assay: Dopamine D2 receptor (DRD2) small molecule agonists, cell-based qHTS assay (AID 1963594); further: nearly all actives have a fitted effect of over 35% in size
# D(2) dopamine receptor (Homo sapiens), sequence (P14416 whole entry, looked up): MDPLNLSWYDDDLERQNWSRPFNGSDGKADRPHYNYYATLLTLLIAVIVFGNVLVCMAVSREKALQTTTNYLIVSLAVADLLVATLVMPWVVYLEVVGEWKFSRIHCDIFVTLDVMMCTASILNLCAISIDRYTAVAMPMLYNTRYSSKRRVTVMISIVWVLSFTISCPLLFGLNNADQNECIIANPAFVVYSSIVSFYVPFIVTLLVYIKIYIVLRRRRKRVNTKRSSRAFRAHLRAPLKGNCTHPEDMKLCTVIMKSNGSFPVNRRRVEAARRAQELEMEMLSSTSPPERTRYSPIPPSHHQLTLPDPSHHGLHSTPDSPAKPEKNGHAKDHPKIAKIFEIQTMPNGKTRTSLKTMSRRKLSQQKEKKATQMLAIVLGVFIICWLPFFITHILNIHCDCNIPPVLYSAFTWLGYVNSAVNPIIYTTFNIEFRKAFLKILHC
# Procedure, shortened: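 cAMP accumulation in DRD2-HEK293 cells measured by HTRF after 1 h detection; compounds added 10 min before NKH477 (200nM […]) forskolin-analogue stimulation, 30 min at room temperature, with Ro20-1724 present at 0.1 mM final.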
# [11] = target: D(2) dopamine receptor (Homo sapiens) (UniProt P14416); assay: Dopamine D2 receptor (DRD2) small molecule antagonists, cell-based qHTS assay (AID 1963595; active means well fitted inhibition curve with a large enough effect in the signal ratio in the repeat runs, with a control signal flat; the % refers to the signal ratio)
# Procedure, shortened: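 Antagonism was scored as restored cAMP in HEK293-DRD2 cells. These cells were stimulated with 200 nM NKH477 and 12 nM quinpirole for 30 min at room temperature, in the presence of 0.1 mM Ro20-1724.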
# [12] = p53 small molecule agonists, cell-based qHTS assay: qHTS cell viability counter screen (AID 1963581); further: nearly all actives have a fitted effect of over 45% in size; further: potency means the concentration at half of the fitted maximal effect
# Procedure, shortened: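 Compounds are pinned onto HCT-116 p53RE-bla cells and left 16 h at 37 C. Following the reporter FRET read, ATP is quantified by CellTiter-Glo luminescence after 30 min at room temperature.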
# [13] = target: Muscarinic acetylcholine receptor M1 (Homo sapiens) (UniProt P11229); assay: Cholinergic receptor muscarinic 1 (CHRM1) small molecule antagonists, cell-based qHTS assay (AID 1963588); further: nearly all actives have a fitted effect of over 40% in size; further: potency means the concentration at half of the fitted maximal effect
# Muscarinic acetylcholine receptor M1 (Homo sapiens), sequence (P11229 whole entry, looked up): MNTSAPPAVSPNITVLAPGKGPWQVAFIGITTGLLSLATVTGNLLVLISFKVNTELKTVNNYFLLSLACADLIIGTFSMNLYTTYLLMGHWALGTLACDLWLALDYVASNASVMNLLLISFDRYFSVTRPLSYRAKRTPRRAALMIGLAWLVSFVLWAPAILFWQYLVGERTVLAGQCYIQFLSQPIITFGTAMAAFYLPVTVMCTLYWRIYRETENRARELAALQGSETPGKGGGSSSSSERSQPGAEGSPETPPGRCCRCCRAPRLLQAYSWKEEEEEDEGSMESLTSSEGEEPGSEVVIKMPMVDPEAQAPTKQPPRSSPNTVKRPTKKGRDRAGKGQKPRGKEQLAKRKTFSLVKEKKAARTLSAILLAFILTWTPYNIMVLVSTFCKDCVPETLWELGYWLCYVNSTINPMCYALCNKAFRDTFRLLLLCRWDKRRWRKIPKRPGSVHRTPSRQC
# Procedure, shortened: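 CHRM1-CHO calcium-flux assay, antagonist mode. Cells were seeded 18 h, dye-loaded 1 h at 37 C and given compound for 5 min at RT, then acetylcholine was added at 50nM. FDSS fluorescence was read 3 min; 15 concentrations, three runs.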
# [14] = target: Muscarinic acetylcholine receptor M1 (Homo sapiens) (UniProt P11229); assay: Cholinergic receptor muscarinic 1 (CHRM1) small molecule agonists, cell-based qHTS assay (AID 1963589); further: nearly all actives have a fitted effect of over 35% in size
# Procedure, shortened: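 Stable CHRM1-CHO cells (human receptor) were incubated 18 h, dye-loaded for 1 h at 37 C and exposed to test compounds for agonist activity, with calcium-dependent fluorescence followed kinetically.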
# [15] = cAMP Responsive Elements (CRE) small molecule antagonists, cell-based qHTS assay (AID 1963591; active means well fitted inhibition curve with a large enough effect in the signal ratio in the repeat runs, not every such curve was filed as active; the % refers to the signal ratio; further: potency means the concentration at half of the fitted maximal effect)
# Procedure, shortened: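 qHTS in CRE-bla HEK 293T cells: compound in DMSO, then 0.25 uM NKH477 (final), 3 h at 37 °C/5% CO2; beta-lactamase FRET read-out after 2 h substrate incubation.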
# [16] = target: Beta-2 adrenergic receptor (Homo sapiens) (UniProt P07550); assay: Adrenergic beta2 receptor (ADRB2) small molecule antagonists, cell-based qHTS assay (AID 1963592); further: series mostly up to about 92 µM; nearly all actives have a fitted effect of over 50% in size
# Beta-2 adrenergic receptor (Homo sapiens), sequence (P07550 whole entry, looked up): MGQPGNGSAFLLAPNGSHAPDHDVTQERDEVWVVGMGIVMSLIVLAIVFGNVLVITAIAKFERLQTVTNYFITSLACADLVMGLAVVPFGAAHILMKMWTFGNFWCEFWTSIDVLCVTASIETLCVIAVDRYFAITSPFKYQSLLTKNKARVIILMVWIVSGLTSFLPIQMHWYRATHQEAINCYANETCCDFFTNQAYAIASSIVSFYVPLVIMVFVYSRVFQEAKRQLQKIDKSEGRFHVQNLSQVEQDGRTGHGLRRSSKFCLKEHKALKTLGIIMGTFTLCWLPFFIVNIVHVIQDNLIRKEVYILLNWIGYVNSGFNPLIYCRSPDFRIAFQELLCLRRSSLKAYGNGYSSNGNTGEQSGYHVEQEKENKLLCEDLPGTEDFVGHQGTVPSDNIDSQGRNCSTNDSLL
# Procedure, shortened: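 Cells (CHO, stable ADRB2 overexpression) incubated 18-20hr at 37C; compounds added from DMSO; agonist mix (1nM isoproterenol, 100uM IBMX, 25uM Ro-20-1724) added; 0.5hr RT; d2-cAMP and anti-cAMP-cryptate added; 1hr RT; 665/615 nm read.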
# [17] = target: Beta-2 adrenergic receptor (Homo sapiens) (UniProt P07550); assay: Adrenergic beta2 receptor (ADRB2) small molecule agonists, cell-based qHTS assay (AID 1963593);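 further: CHO cells stably overexpressing human ADRB2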
# Procedure, shortened: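 CHO cells stably over-expressing ADRB2 were plated overnight at 37C, then dosed with compounds plus a stimulation mix containing 100uM IBMX and 25uM Ro-20-1724 for 0.5hr at room temperature. cAMP was measured by HTRF competition, 1hr.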
# [18] = p53 small molecule agonists, cell-based qHTS assay with human liver microsomes: qHTS cell viability counter screen (AID 1963579); further: nearly all actives have a fitted effect of over 45% in size
# Procedure, shortened: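 HLM-supplemented (0.5 mg/mL final) and NADPH-supplemented (0.5 mg/mL final) p53RE-bla cultures, 4,000 cells per well, were dosed with compounds in DMSO for 16 h at 37 C; luminescent ATP detection (CellTiter-Glo, 30 min, room temperature) quantified surviving cells.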
SMILES,Potency [1],Potency [2],Potency [3],Potency [4],Potency [5],Potency [6],Potency [7],Potency [8],Potency [9],Potency [10],Potency [11],Potency [12],Potency [13],Potency [14],Potency [15],Potency [16],Potency [17],Potency [18]
Clc1ccc(C(Cn2ccnc2)OCc2ccsc2Cl)c(Cl)c1 (stereo unspecified),8.41 µM (active),10.6 µM (active),inactive,inactive,inactive,inactive,inactive,inactive,inactive,inactive,inactive,,,,,,,
O=S1(=O)CCCC1,inactive,inactive,inactive,inactive,inactive,inactive,inactive,,,inactive,inactive,inactive,inactive,inactive,inactive,inactive,inactive,
O=c1cc(O)c(Cl)c[nH]1,inactive,inactive,inactive,inactive,inactive,inactive,,,inactive,inactive,inactive,inactive,inactive,inactive,inactive,inactive,,
Cc1nccn1-c1ccc(Sc2cccc(C3(C(N)=O)CCOCC3)c2)cc1,inactive,inactive,inactive,inactive,inactive,inactive,inactive,inactive,,inactive,,inactive,,inactive,,inactive,inactive,
Cc1ncc([C@@H](CCCCCCc2ccc3c(n2)NCCC3)CC(=O)O)cn1,inactive,inactive,inactive,inactive,inactive,inactive,,inactive,inactive,inactive,inactive,,inactive,inactive,0.545 µM (active),inactive,inactive,
CCCCCCCCCCC=O,inactive,inactive,inactive,inactive,inactive,inactive,inactive,inactive,inactive,inactive,inactive,inactive,inactive,inactive,inactive,inactive,inactive,
COc1cccc(N(C)C(=S)Oc2ccc3c(c2)CCCC3)n1,inactive,inactive,inactive,inactive,inactive,inactive,5.79 µM (active),inactive,inactive,inactive,inactive,inactive,inactive,inactive,inactive,inactive,,
C=C1C(C)(C)[C@@]2(Cl)C(Cl)[C@]1(Cl)C(Cl)(Cl)C2(Cl)Cl (stereo partly specified),47.7 µM (active),9.51 µM (active),inactive,inactive,inactive,inactive,inactive,inactive,,inactive,inactive,40 µM (active),inactive,inactive,,inactive,,
COP(=O)(O)OP(=O)(O)OC,inactive,24.3 µM (active),inactive,inactive,inactive,inactive,inactive,inactive,,,inactive,inactive,inactive,inactive,inactive,inactive,,
CCCOc1ccc(S(=O)(=O)N2CCN(CC)CC2)cc1-c1nc2c(CC)n(Cc3ccccn3)nc2c(=O)[nH]1,inactive,inactive,inactive,inactive,inactive,,,inactive,,,inactive,,18.8 µM (active),inactive,,,,inactive
CC1=CC(=O)CCC1,inactive,inactive,inactive,inactive,inactive,inactive,inactive,inactive,,inactive,inactive,inactive,inactive,inactive,inactive,inactive,,
C[C@H]1[C@H]2CC[C@H]3[C@@H]4CC=C5C[C@@H](N(C)C)CC[C@]5(C)[C@H]4CC[C@]23CN1C,inactive,inactive,inactive,inactive,inactive,inactive,inactive,inactive,inactive,inactive,inactive,,0.729 µM (active),inactive,inactive,inactive,inactive,
CC(CN(CCN(CC(C)OCCO)CC(C)OCCO)CC(C)OCCO)OCCO (stereo unspecified),inactive,inactive,inactive,inactive,inactive,inactive,,inactive,inactive,inactive,inactive,,inactive,inactive,inactive,inactive,inactive,
c1ccc(Sc2ccccc2)cc1,inactive,68.6 µM (active),inactive,inactive,inactive,,inactive,inactive,inactive,inactive,,inactive,,inactive,inactive,inactive,,
COc1ccc(/C=C/C(=O)c2ccc(OC)cc2OC)cc1,inactive,29.8 µM (active),inactive,inactive,inactive,,inactive,inactive,,inactive,inactive,inactive,inactive,inactive,,inactive,,
